From PubChem BioAssay AID1159580 (chemical genetic matrix, 2015)
Values joined by “and” are separate entries in the source; they are usually repeats but may differ in a detail not shown here. Equal entries are not always repeated. The campaign covered roughly 5,500 compounds. About 2,000 (36%) were called active. Inconclusive results (about 18%) are left out. Rule as the data show it: active = normalized growth mostly below about 0.91 (no sharp cut-off); inconclusive = no clear call, values can overlap the other calls; inactive = mostly above about 0.92. This is one part of the list.

Experiment: chemical genetic growth profiling, strain panel (AID 1159580);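 also: tested at 20 µM; growth read once vehicle control cultures reached saturation at 30 °C; 1 = growth at the plate median or of vehicle wells; lower values mean less growth of the strain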
Details: S. cerevisiae deletion strains, growth OD

Measured: normalized growth

C#C[C@]1(O)CCC2C3CCC4=CC(=O)CC[C@@H]4C3CC[C@@]21C (some centres undefined)
inactive: locus YAL021C, strain ccr4, active compounds read low 0.973 | locus YAL026C, strain drs2, active compounds read low 0.967 | locus YAL030W, strain snc1, active compounds read low 0.987 | locus YBL061C, strain skt5, active compounds read low 0.989 | locus YBR009C, strain hhf1, active compounds read low 0.985 | locus YBR021W, strain FUR4, active compounds read low 0.978 | locus YBR023C, strain chs3, active compounds read low 0.987 | locus YBR171W, strain sec66, active compounds read low 0.969 | locus YBR229C, strain ROT2, active compounds read low 0.997 | locus YBR231C, strain swc5, active compounds read low 1 | locus YBR279W, strain paf1, active compounds read low 0.994 | locus YCL011C, strain gbp2, active compounds read low 0.984 | locus YCL016C, strain dcc1, active compounds read low 1 | locus YCL029C, strain bik1, active compounds read low 0.984 | locus YCL061C, strain MRC1, active compounds read low 0.977 | locus YCL069W, strain vba3, active compounds read low 0.968 | locus YCR088W, strain abp1, active compounds read low 0.982 | locus YDL005C, strain med2, active compounds read low 0.962 | locus YDL035C, strain GPR1, active compounds read low 0.98 | locus YDL040C, strain nat1, active compounds read low 0.984 | locus YDL074C, strain BRE1, active compounds read low 0.988 | locus YDL101C, strain DUN1, active compounds read low 0.995 | locus YDL134C, strain PPH21, active compounds read low 0.975 | locus YDL185W, strain tfp1, active compounds read low 0.98 | locus YDL192W, strain arf1, active compounds read low 0.978 | locus YDR001C, strain nth1, active compounds read low 0.981 | locus YDR069C, strain doa4, active compounds read low 0.972 | locus YDR101C, strain arx1, active compounds read low 0.97 | locus YDR137W, strain rgp1, active compounds read low 0.892 | locus YDR150W, strain NUM1, active compounds read low 1.01 | locus YDR159W, strain sac3, active compounds read low 0.981 | locus YDR162C, strain NBP2, active compounds read low 0.932 | locus YDR195W, strain ref2 1.01 | locus YDR297W, strain sur2, active compounds read low 0.993 | locus YDR318W, strain mcm21, active compounds read low 0.974 | locus YDR334W, strain swr1, active compounds read low 0.977 | locus YDR335W, strain msn5, active compounds read low 0.98 | locus YDR388W, active compounds read low 0.975 | locus YDR392W, strain spt3, active compounds read low 0.801 | locus YDR502C, strain sam2, active compounds read low 0.957 | locus YEL003W, strain gim4, active compounds read low 0.97 | locus YEL037C, strain rad23, active compounds read low 0.966 | locus YEL061C, strain CIN8 (second series), active compounds read low 0.967 | locus YEL061C, strain CIN8, active compounds read low 0.995 | locus YER015W, strain faa2, active compounds read low 0.974 | locus YER016W, strain bim1, active compounds read low 0.98 | locus YER110C, active compounds read low 0.982 | locus YER111C, strain swi4, active compounds read low 0.988 | locus YER155C, strain BEM2 (second series), active compounds read low 0.981 | locus YER155C, strain BEM2, active compounds read low 0.999 | locus YER167W, strain BCK2, active compounds read low 0.991 | locus YFR010W, strain ubp6, active compounds read low 0.979 | locus YGL078C, strain dbp3, active compounds read low 0.979 | locus YGL086W, strain mad1, active compounds read low 0.991 | locus YGL167C, strain pmr1, active compounds read low 0.972 | locus YGL173C, strain kem1, active compounds read low 0.969 | locus YGL227W, strain vid30, active compounds read low 0.984 | locus YGL240W, strain doc1, active compounds read low 0.988 | locus YGL248W, strain PDE1, active compounds read low 0.998 | locus YGL253W, strain hxk2, active compounds read low 0.982 | locus YGR135W, strain pre9, active compounds read low 0.986 | locus YGR229C, strain SMI1, active compounds read low 0.948 | locus YGR252W, strain gcn5, active compounds read low 0.978 | locus YHR013C, strain ard1, active compounds read low 0.993 | locus YHR027C, strain rpn1, active compounds read low 0.981 | locus YHR030C, strain SLT2, active compounds read low 1 and 0.925 | locus YHR079C, strain IRE1 (second series), active compounds read low 0.983 | locus YHR079C, strain IRE1, active compounds read low 0.95 | locus YHR094C, strain hxt1, active compounds read low 0.981 | locus YHR129C, strain ARP1, active compounds read low 1.01 | locus YHR142W, strain chs7, active compounds read low 0.952 | locus YHR200W, strain rpn10, active compounds read low 0.986 | locus YIL066C, strain RNR3, active compounds read low 0.99 | locus YIL073C, strain SPO22, active compounds read low 0.9 | locus YIL125W, strain kgd1, active compounds read low 0.986 | locus YIR030C, strain dcg1, active compounds read low 0.984 | locus YJL092W, strain hpr5, active compounds read low 0.976 | locus YJL095W, strain BCK1 (second series), active compounds read low 0.99 | locus YJL095W, strain BCK1, active compounds read low 0.932 and 0.954 | locus YJL115W, strain asf1, active compounds read low 0.975 | locus YJL129C, strain trk1, active compounds read low 0.919 | locus YJL134W, strain LCB3, active compounds read low 0.995 | locus YJL154C, strain vps35, active compounds read low 0.965 | locus YJL164C, strain tpk1, active compounds read low 0.976 | locus YJL166W, strain qcr8, active compounds read low 0.992 | locus YJL168C, strain set2, active compounds read low 0.984 | locus YJL187C, strain SWE1 (second series), active compounds read low 0.991 | locus YJL187C, strain SWE1, active compounds read low 0.983 | locus YJR043C, strain POL32, active compounds read low 1.01
